# Results filed as inconclusive are left out. Where a call stands in place of a potency, no number is given. Unmarked numbers belong to inactive results. Calls of active or inactive are those of the source. Calls follow the shape of the dose curve; as a rule, active = well fitted inhibition curve with a large enough effect; inconclusive = small, poorly fitted or top-dose-only effect; inactive = flat fitted curve, though single readings scatter. Where a SMILES comes first, the peptide text is derived from it. Bridges are numbered along the chain shown (N, C = ends).
# Experiments:
# [1] = target: Glutathione peroxidase 1 (Homo sapiens) (UniProt P07203); assay: Primary qHTS Assay for Inhibitors of Recombinant Selenoprotein Glutathione Peroxidase 1 (GPX1) (AID 1845191)
# Glutathione peroxidase 1 (Homo sapiens), sequence (P07203 whole entry, looked up): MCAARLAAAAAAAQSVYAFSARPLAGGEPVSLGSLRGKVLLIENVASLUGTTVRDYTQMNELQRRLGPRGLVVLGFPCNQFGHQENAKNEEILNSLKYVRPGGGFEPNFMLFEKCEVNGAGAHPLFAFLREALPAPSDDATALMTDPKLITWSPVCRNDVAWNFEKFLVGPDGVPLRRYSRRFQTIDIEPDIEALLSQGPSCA
# Method in brief: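 NADPH consumption tracked by fluorescence at 340/450 nm between t=0 and t=15 min, room temperature. Final mix: 10 nM GPX1, 100 nM glutathione reductase, 1 mM GSH, 0.5 mM NADPH, 0.5 mM cumene hydroperoxide, 0.01% BSA; 30 min compound–enzyme preincubation.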
# [2] = target: Phospholipid hydroperoxide glutathione peroxidase GPX4 (Homo sapiens) (UniProt P36969); assay: Primary qHTS Assay for Inhibitors of Recombinant Selenoprotein Glutathione Peroxidase 4 (GPX4) (AID 1845192); as to activity change, negative = inhibition: series mostly up to about 50 µM
# Phospholipid hydroperoxide glutathione peroxidase GPX4 (Homo sapiens), sequence (P36969 whole entry, looked up): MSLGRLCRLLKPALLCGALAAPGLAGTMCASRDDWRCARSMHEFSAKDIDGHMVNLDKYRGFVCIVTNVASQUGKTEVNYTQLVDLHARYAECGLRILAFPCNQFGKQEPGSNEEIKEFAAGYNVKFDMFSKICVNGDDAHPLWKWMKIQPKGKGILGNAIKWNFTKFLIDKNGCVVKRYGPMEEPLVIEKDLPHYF
# Method in brief: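 NADPH consumption followed by fluorescence at 340/450 nm, t=0 and after 15 min at room temperature. Reaction started with cumene hydroperoxide (0.5 mM final) after 30 min compound–GPX4 preincubation; final 200 nM GPX4, 100 nM GR, 1 mM GSH, 0.5 mM NADPH.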
# Also: nearly all actives have a fitted effect of over 65% in size.
# Potency is read from the fitted curve at half-maximal effect.
Structure (SMILES),Potency [1],Potency [2],"activity change, negative = inhibition [2]","activity, negative = inhibition [1]"
CC(=O)OCC(=O)[C@@]1(O)[C@H](C)C[C@H]2[C@@H]3C[C@H](F)C4=CC(=O)C=C[C@]4(C)[C@@]3(F)[C@@H](O)C[C@@]21C,inactive,inactive,,
Cc1ccc(S(=O)(=O)O)cc1,inactive,inactive,,
CC[C@H]1OC(=O)C[C@@H](OC(C)=O)[C@H](C)[C@@H](O[C@@H]2O[C@H](C)[C@@H](O[C@H]3C[C@@](C)(O)[C@@H](OC(=O)CC(C)C)[C@H](C)O3)[C@H](N(C)C)[C@H]2O)[C@@H](CC=O)C[C@@H](C)C(=O)/C=C/C(C)=C/[C@@H]1CO[C@@H]1O[C@H](C)[C@@H](O)[C@@H](OC)[C@H]1OC,inactive,inactive,,
CC(OC(=O)OC1CCCCC1)OC(=O)C1=C(CSc2nnnn2CCN(C)C)CS[C@@H]2[C@H](NC(=O)Cc3csc(N)n3)C(=O)N12 (some centres undefined),7.18 µM (active),8.91 µM (active),,
CCC(C)C(NC(=O)C(Cc1ccc(O)cc1)NC(=O)C(NC(=O)C(CCCN=C(N)N)NC(=O)C(N)CC(=O)O)C(C)C)C(=O)NC(Cc1cnc[nH]1)C(=O)N1CCCC1C(=O)NC(Cc1ccccc1)C(=O)O (centres undefined),inactive,inactive,,
CCCCCCC(COC(=O)c1cccnc1)(COC(=O)c1cccnc1)COC(=O)c1cccnc1,inactive,inactive,,
"C[C@@H]1NC(=O)[C@@H]2CCCN2C(=O)[C@H](CC(N)=O)NC(=O)[C@@H]2CSSC[C@H](N)C(=O)N[C@H]3CSSC[C@H](NC1=O)C(=O)N[C@@H]([C@@H](C)O)C(=O)NCC(=O)N[C@H](C(=O)N[C@@H](Cc1ccc(O)cc1)C(=O)O)CSSC[C@H](NC(=O)[C@H](Cc1ccc(O)cc1)NC(=O)[C@H](CCC(=O)O)NC3=O)C(=O)N2 (H-CCEYCCNPACTGCY-OH; disulfide 1-6, 2-10, 5-13)",inactive,inactive,,
C[C@@H]1O[C@@H](O[C@@H]2/C=C/C=C/C=C\C=C\C[C@H](C)OC(=O)/C=C/[C@H]3O[C@@H]3C[C@H](O)C[C@]3(O)C[C@@H](O)[C@@H](C(=O)O)[C@H](C2)O3)[C@H](O)[C@H](N)[C@@H]1O,inactive,,-18.7% [at 9.73 µM],
CC(C)OC(=O)CCC/C=C\C[C@@H]1[C@@H](/C=C/[C@@H](O)COc2cccc(C(F)(F)F)c2)[C@H](O)C[C@@H]1O,inactive,inactive,,
CN(C)CC(=O)O,inactive,inactive,,
NS(=O)(=O)c1ccc(-n2nc(C(F)(F)F)cc2-c2ccc(F)cc2)cc1,inactive,inactive,,
CCCCC(CC)COC(=O)c1ccc(Nc2nc(Nc3ccc(C(=O)OCC(CC)CCCC)cc3)nc(Nc3ccc(C(=O)OCC(CC)CCCC)cc3)n2)cc1 (centres undefined),inactive,inactive,,
C[N+]1(C)C2CC[C@H]1CC(OC(=O)C(O)c1ccccc1)C2 (some centres undefined),inactive,inactive,,
OB1OCc2cc(F)ccc21,inactive,inactive,,
CCCC[C@H](C)C[C@H](O)/C=C/[C@H]1[C@H](O)CC(=O)[C@@H]1CCCC/C=C/C(=O)O,inactive,inactive,,
CCCCCCCCCCCCCCCC(=O)OCC(O)C1OC(=O)C(O)=C1O (centres undefined),inactive,7.08 µM (active),,
COC(=S)NCCn1c([N+](=O)[O-])cnc1C,inactive,inactive,,
CCC1(C)OC(=O)N(C)C1=O (centres undefined),inactive,inactive,,
CCC(=C(CC)c1ccc(OP(=O)(O)O)cc1)c1ccc(OP(=O)(O)O)cc1,,,1.61% [at 0.409 µM],1.38% [at 0.4 µM]
CN1N=C2CCN(C(=O)[C@H](COCc3ccccc3)NC(=O)C(C)(C)N)C[C@]2(Cc2ccccc2)C1=O,inactive,inactive,,
OC(CCN1CCCCC1)(c1ccccc1)C1CCCC1 (centres undefined),inactive,inactive,,
O=c1c2c(c1=O)N(CCP(=O)(O)O)CCCN2,inactive,inactive,,
O=C(O)C[C@@H]1CC[C@H](NC(=O)Cc2cccs2)B(O)O1,inactive,inactive,,
CCCCCCCCCCCCOC(=O)CS(=O)(=O)O,inactive,14.1 µM (active),,
O=C(OCCN(CCO)CCO)c1ccccc1O,inactive,inactive,,
CCCCC(F)(F)C1(O)CCC2C(CC(=O)C2CCCCCCC(=O)O)O1 (centres undefined),inactive,inactive,,
NC(N)=NCCC[C@@H](N)C(=O)N[C@@H](CCCN=C(N)N)C(=O)N1CCC[C@H]1C(=O)N1C[C@H](O)C[C@H]1C(=O)NCC(=O)N[C@@H](Cc1cccs1)C(=O)N[C@@H](CO)C(=O)N1Cc2ccccc2C[C@@H]1C(=O)N1[C@H](C(=O)N[C@@H](CCCN=C(N)N)C(=O)O)C[C@@H]2CCCC[C@@H]21,inactive,inactive,,

# From PubChem BioAssay (NCATS)
